The panel holds about 79,000 compounds, 15% with a hit somewhere; the sample as a whole holds those more often. Cut-off read from the data, not from the text of the source: active = growth inhibition above about 70%; inactive = the rest.
Tests used:
[1] = NCI Yeast Anticancer Drug Screen. Data for the rad50 strain (AID 155);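 note: 0% = growth of vehicle-only cultures of the same strain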; details: S. cerevisiae rad50 strain growth inhibition; at 50.0 µM; stronger effect = higher value
Procedure, shortened: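 Readout: growth inhibition relative to vehicle-treated cultures. Compound exposure was carried out in a genetically defined yeast strain deficient in DNA damage repair.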

[2] = NCI Yeast Anticancer Drug Screen. Data for the mec2-1 strain (AID 157); details: S. cerevisiae mec2-1 strain, at 50.0 µM, stronger effect = higher value
Procedure, shortened: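 Growth inhibition is read against vehicle-treated controls after compound exposure of the mec2-1 yeast strain, which is defective in DNA damage repair or cell cycle control.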

[3] = NCI Yeast Anticancer Drug Screen. Data for the sgs1 mgt1 strain (AID 161);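 note: 0% = growth of cultures given vehicle only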; details: S. cerevisiae sgs1 mgt1 strain, at 50.0 µM, stronger effect = higher value
Procedure, shortened: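 This yeast growth screen uses a strain with defined DNA-repair lesions; compound-treated growth is compared with vehicle-treated growth.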

[4] = NCI Yeast Anticancer Drug Screen. Data for the cln2 rad14 strain (AID 165);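 note: 0% = growth equal to vehicle treated cultures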; details: S. cerevisiae cln2 rad14 strain, at 50.0 µM, stronger effect = higher value
Procedure, shortened: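 Growth inhibition, relative to vehicle-treated controls, is the read-out. The test organism is a yeast strain with defined genetic alterations, cln2 rad14.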

[5] = NCI Yeast Anticancer Drug Screen. Data for the bub3 strain (AID 167); details: S. cerevisiae bub3 mutant strain, at 50.0 µM, stronger effect = higher value
Procedure, shortened: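 Readout: yeast growth inhibition, expressed relative to vehicle-only wells. The test organism is a mutant strain from a panel with lesions in DNA repair or checkpoint genes.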

[6] = NCI Yeast Anticancer Drug Screen. Data for the mlh1 rad18 strain (AID 175); details: S. cerevisiae mlh1 rad18 strain growth inhibition; at 50.0 µM; stronger effect = higher value
Procedure, shortened: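 Cells of a genetically altered yeast strain, deficient in DNA damage repair, were treated with compound. Their growth was then compared with that of vehicle-treated cultures to give inhibition.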

Measured: growth inhibition

CC(C)C(NC(=O)C1CSC(C)(C)N1C=O)C(=O)O (stereo not given)
inactive: [1] -1.6% | [2] -0.1% | [3] -3.3% | [4] -8.35% | [5] 6.55% | [6] 2.25%

C=CC(=NC(C)(C)C)Nc1ccc(Cl)cc1
inactive: [1] -13% | [2] -6.8% | [3] -36.2% | [4] -14.6% | [5] -19.2% | [6] 3.4%

Cc1nn(-c2ccccc2)c2c1CC(=O)Nc1ccccc1-2
inactive: [1] -14.1% | [2] -29.1% | [3] -11.5% | [4] -26.8% | [5] -37.6% | [6] 9.15%

Cn1c(=O)c2ccccc2c2cc(Br)ccc21
inactive: [1] 41.1% | [2] 6.05% | [3] 4.15% | [4] -14.8% | [5] 7.8% | [6] 20.6%

O=C1C2C3C=C4c5ccccc5N(c5ccccc5)C4(C2C(=O)N1c1ccc([N+](=O)[O-])cc1)[C@H]1C(=O)N(c2ccc([N+](=O)[O-])cc2)C(=O)[C@@H]31 (stereo not given in full)
inactive: [1] 14.7% | [2] 22.1% | [3] 21.9% | [4] 13.2% | [5] 28% | [6] 19.1%

O=C(Nc1ccc(F)cc1)Nc1ccc(F)cc1
inactive: [1] 3.4% | [2] -10.9% | [3] -3.25% | [4] -43.7% | [5] -32.9% | [6] -16.6%

COc1cc(-c2cc(=O)c3c(OC)c(OC)c(OC)cc3o2)c(OC)c(OC)c1OC
inactive: [1] 38% | [2] 10.6% | [3] 3.05% | [4] -12.9% | [5] -6.15% | [6] -36.8%

CCC(C)CCC(=O)C(C)C(=O)O (stereo not given)
inactive: [1] 5.7% | [2] 3.1% | [3] 3.45% | [4] -11.3% | [5] 4.45% | [6] 0.5%

O=C1c2ccccc2C(=O)c2cc(N=Nc3c(O)ccc4ccccc34)ccc21
inactive: [1] 2.05% | [2] 35.9% | [3] -6% | [4] 4.25% | [5] 2.7% | [6] 2.1%

CCN(CC)c1ccc2c(C)c(Cc3ccccc3)c(=O)oc2c1
inactive: [1] 1.8% | [2] -22.8% | [3] 24.6% | [4] 7.7% | [5] 31.9% | [6] 0.7%

COc1cc2ccncc2cc1O
inactive: [1] -7.25% | [2] -18.4% | [3] -26.3% | [4] -4.25% | [5] 9.45% | [6] -16.1%

O=C(Cl)c1cc(-c2ccccc2)nc2c(Cl)cccc12
inactive: [1] 46.1% | [2] 39.4% | [3] 43% | [4] 39.1% | [5] 40.5% | [6] 38%

CC(C)CCC[C@@H](C)[C@H]1CC[C@@]2(C)C3=C(C(=O)C[C@]12C)[C@@]1(C)CC[C@H](O)C(C)(C)[C@@H]1CC3=O
inactive: [1] 8.5% | [2] -16.7% | [3] 17.1% | [4] -40.6% | [5] 6.1% | [6] 10.3%

CC(C)(C=O)OC(=O)c1cc([N+](=O)[O-])cc([N+](=O)[O-])c1
inactive: [1] 7.2% | [2] -14.2% | [3] 27.4% | [4] 29.8% | [5] -8% | [6] 1.6%

O=CNCO
inactive: [1] 19.6% | [2] 14.2% | [3] 22.6% | [4] 18.9% | [5] 8.5% | [6] 19.1%

Cc1ccccc1N1CCOS(=O)OC(C)C1 (stereo not given)
inactive: [1] -3.6% | [2] 23.7% | [3] 64.8% | [4] 39.9% | [5] 55.3% | [6] 57.5%

COC(=O)CSc1n[nH]c(-c2ccccc2)n1
inactive: [1] 1.05% | [2] -7.25% | [3] 7.2% | [4] -1% | [5] 3.4% | [6] -4.3%

CCC(CO)NC(=O)c1cccnc1 (stereo not given)
inactive: [1] -13.5% | [2] -8.3% | [3] -2.85% | [4] -19% | [5] -7.6% | [6] 2.25%

C#CC1(O)c2ccccc2C(=O)c2ccccc21
inactive: [1] -1.05% | [2] -7.85% | [3] -7.65% | [4] -7.35% | [5] 6.7% | [6] -2.35%

O=C(O)/C=C\C(=O)Nc1ccccc1Cl
inactive: [1] -12.8% | [2] -9.95% | [3] 10.9% | [4] 6.85% | [5] 13.4% | [6] -10.8%

CC(C)(C)CC(CC(C)(C)C)C(=O)O
inactive: [1] 28.9% | [2] -1.2% | [3] -3.5% | [4] 1.85% | [5] 4.05% | [6] 21.3%

CCCC(N)C(=O)NC(Cc1c[nH]c2ccccc12)C(=O)O (stereo not given)
inactive: [1] -23.9% | [2] -6.65% | [3] -12% | [4] -0.3% | [5] 0.9% | [6] 2.05%

CN1CCCC1c1cccnc1.O=C(O)c1ccccc1O.O=C([O-])c1ccccc1[OH2+].O=C([O-])c1ccccc1[OH2+].[Mn+2] (stereo not given)
inactive: [1] -3.05% | [2] -0.4% | [3] -24.7% | [4] -30.7% | [5] -29% | [6] 4.15%

Cc1cc(=O)c2cc([N+](=O)[O-])ccc2[nH]1
inactive: [1] 6.05% | [2] 6.35% | [3] -9.7% | [4] -5.95% | [5] 5.85% | [6] -2.65%

Cc1ccc(N2CCN(CCC(=O)O)CC2)cc1
inactive: [1] -1.15% | [2] 8.8% | [3] 0.75% | [4] -3.85% | [5] -41.6% | [6] 22.4%

CCOC(=O)C1=NN(c2ccccc2)C(=O)/C1=C\N1C(=S)NC(=O)/C1=C\c1cccc([N+](=O)[O-])c1
inactive: [1] 11.2% | [2] -11.6% | [3] 1.25% | [4] 31.3% | [5] -4.8% | [6] -4.8%

CCOC(=O)OC1CCCCC1c1ccccc1 (stereo not given)
inactive: [1] 13.7% | [2] -12.9% | [3] -7.15% | [4] -14.9% | [5] -20.1% | [6] -16.2%

CC(C)Sc1nc(NC(=O)N(C)N=O)cc(=O)[nH]1
inactive: [1] -3.4% | [2] -3.45% | [3] 19.6% | [4] 27.5% | [5] -9.95% | [6] -32.1%

NC(=O)NOCC(N)C(=O)O (stereo not given)
inactive: [1] -7.2% | [2] 1.8% | [3] 1.15% | [4] -41.3% | [5] 5.35% | [6] -2.9%

O=C(NNC(O)C(F)(F)F)c1ccccc1 (stereo not given)
inactive: [1] 12.3% | [2] 2.4% | [3] 10.1% | [4] -35.2% | [5] 11.2% | [6] 1.5%

COc1ccc(Cl)cc1NC(=O)Oc1ccc2ccccc2c1
inactive: [1] -5.8% | [2] 29.2% | [3] 12.2% | [4] -12.7% | [5] 27.3% | [6] 38.2%

CCN(CC)CCn1c(=O)c2c(ncn2C)n(C)c1=O
inactive: [1] -5.55% | [2] -22.7% | [3] 12.6% | [4] -36.3% | [5] 11.8% | [6] -15.6%

O=[N+]([O-])c1ccc(Br)cc1
inactive: [1] -6.5% | [2] -14.2% | [3] 17.7% | [4] 16.2% | [5] -2.3% | [6] 19.2%

OC(CNc1ncccn1)(c1ccccc1)c1ccccc1
inactive: [1] -0.25% | [2] -24.8% | [3] -0.7% | [4] 13% | [5] 8.8% | [6] -17.1%

CN(Cc1cccc(Cl)c1)C(=O)NC(C)(C)C
inactive: [1] 2.85% | [2] -6.85% | [3] 15.8% | [4] 4.2% | [5] 14.6% | [6] 0.05%

O=S=C1SC2CCCCC2S1 (stereo not given)
inactive: [1] 2.75% | [2] 4.15% | [3] -5.4% | [4] -9.05% | [5] -9.45% | [6] 8.1%

CC(/C=C/C=C/C=C/C=C/C=C/C(O)=C1/C(=O)C(CCC(=O)O)N(C)C1=O)=C\C(C)C(OC1CC(O)C(O)C(C)O1)C(C)C (stereo not given)
inactive: [1] -11.6% | [2] -28.6% | [3] -1.7% | [4] 3.35% | [5] -10.1% | [6] -2.65%

O=C(c1ccccc1)N1C2C3CC(OCc4ccccc4)(OCc4ccccc4)C(O3)C21 (stereo not given)
inactive: [1] -8.35% | [2] -3.3% | [3] -16.4% | [4] -12.6% | [5] 16.8% | [6] -9.95%

CC(=O)c1cc(C(C)=O)c(CC(=O)C(=O)Nc2cccc(C)c2C)nc1CC(=O)C(=O)Nc1cccc(C)c1C
inactive: [1] 2.9% | [2] -6.3% | [3] 16.5% | [4] -19.2% | [5] -9.6% | [6] -18.5%

OC(CBr)(c1ccccc1)c1ccccc1
inactive: [1] 13.5% | [2] 23.4% | [3] 19.9% | [4] 31.3% | [5] 7% | [6] 24.1%
